Measured values published in the supplement of paper PMC6089552.
The campaign covered roughly 3,200 compounds. About 300 (9.4%) showed activity. The sample as a whole holds a higher share of actives than the screen did.

Test system: A673/TR/shEF
Assay: cell viability (LOESS-normalised, relative to median of negative controls) (log2 ratio); higher = more viable cells (less compound effect), active = hit call of the paper (over 3 MAD below the median)
Conditions: treatment time: 72 h
Procedure, shortened: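 For three days, A673/TR/shEF Ewing sarcoma cells in 384-well plates (1,500 per well) were treated with library compounds at two or more concentrations or with DMSO controls, after doxycycline had been added or withheld 24 h beforehand to induce EWS-FLI1 shRNA knockdown. Viability was read by CellTiter-Glo luminescence on an Envision reader. The data were LOESS-corrected per plate, divided by the median of negative controls and log2-transformed.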

[1] = 0.103 µM, library screen: screen3, EWS-FLI1 expression: high (no doxycycline)
[2] = 0.103 µM, library screen: screen3, EWS-FLI1 expression: low (doxycycline-induced shRNA knockdown)
[3] = 0.308 µM, library screen: screen3, EWS-FLI1 expression: high (no doxycycline)
[4] = 0.308 µM, library screen: screen3, EWS-FLI1 expression: low (doxycycline-induced shRNA knockdown)
[5] = 0.926 µM, library screen: screen3, EWS-FLI1 expression: high (no doxycycline)
[6] = 0.926 µM, library screen: screen3, EWS-FLI1 expression: low (doxycycline-induced shRNA knockdown)
[7] = 2.8 µM, library screen: screen3, EWS-FLI1 expression: high (no doxycycline)
[8] = 2.8 µM, library screen: screen3, EWS-FLI1 expression: low (doxycycline-induced shRNA knockdown)
[9] = 8.3 µM, library screen: screen3, EWS-FLI1 expression: high (no doxycycline)
[10] = 8.3 µM, library screen: screen3, EWS-FLI1 expression: low (doxycycline-induced shRNA knockdown)
[11] = 25 µM, library screen: screen3, EWS-FLI1 expression: high (no doxycycline)
[12] = 25 µM, library screen: screen3, EWS-FLI1 expression: low (doxycycline-induced shRNA knockdown)
[13] = 0.25 µM, library screen: screen1, EWS-FLI1 expression: high (no doxycycline)
[14] = 0.25 µM, library screen: screen1, EWS-FLI1 expression: low (doxycycline-induced shRNA knockdown)
[15] = 2.5 µM, library screen: screen1, EWS-FLI1 expression: high (no doxycycline)
[16] = 2.5 µM, library screen: screen1, EWS-FLI1 expression: low (doxycycline-induced shRNA knockdown)
[17] = 0.025 µM, library screen: screen1, EWS-FLI1 expression: high (no doxycycline)
[18] = 0.025 µM, library screen: screen1, EWS-FLI1 expression: low (doxycycline-induced shRNA knockdown)
[19] = 25 µM, library screen: screen1, EWS-FLI1 expression: high (no doxycycline)
[20] = 25 µM, library screen: screen1, EWS-FLI1 expression: low (doxycycline-induced shRNA knockdown)
[21] = 0.25 µM, library screen: screen2, EWS-FLI1 expression: high (no doxycycline)
[22] = 0.25 µM, library screen: screen2, EWS-FLI1 expression: low (doxycycline-induced shRNA knockdown)
[23] = 2.5 µM, library screen: screen2, EWS-FLI1 expression: high (no doxycycline)
[24] = 2.5 µM, library screen: screen2, EWS-FLI1 expression: low (doxycycline-induced shRNA knockdown)

Measured: cell viability (log2)

Cn1cnc2c(F)c(Nc3ccc(Br)cc3Cl)c(C(=O)NOCCO)cc21
active: [5] -0.189 | [7] -0.222 | [9] -0.293 | [11] -0.303
inactive: [1] -0.0515 | [2] 0.111 | [3] -0.109 | [4] 0.0965 | [6] 0.113 | [8] 0.014 | [10] 0.0549 | [12] -0.089

Cc1ccccc1CN1CCN(Cc2ccco2)CC1
inactive: [13] 0.12 | [14] 0.0129 | [15] 0.0799 | [16] -0.0931

Cc1ccc(CN2CCN(Cc3c[nH]c4ccccc34)CC2)cc1
inactive: [13] 0.0521 | [14] 0.0225 | [15] 0.104 | [16] 0.0231

CC(=O)c1cc2c(cc1O)OC(C)(C)C=C2
inactive: [13] 0.16 | [14] -0.0151 | [15] 0.126 | [16] 0.0912

CC(C(=O)O)N1C(=O)C(=Cc2cccnc2)SC1=S (stereo unspecified)
inactive: [13] -0.0281 | [14] 0.0107 | [15] 0.0923 | [16] -0.0695

CC(C)N1C(=O)C(=Cc2ccccc2F)SC1=S
inactive: [13] 0.0965 | [14] 0.0324 | [15] 0.0812 | [16] -0.039

CC(C(=O)O)N1C(=O)C(=Cc2ccccn2)SC1=S (stereo unspecified)
active: [13] -2.05 | [14] -1.9
inactive: [15] 0.144 | [16] 0.106

C=CC1=C(C)/C(=C/c2[nH]c(Cc3[nH]c(/C=C4\NC(=O)C(C)=C4C=C)c(C)c3CCC(=O)O)c(CCC(=O)O)c2C)NC1=O
inactive: [13] 0.0132 | [14] 0.0277 | [15] 0.0983 | [16] 0.128

S=c1[nH]nc(COc2ccc(Cl)cc2Cl)n1-c1ccccc1
inactive: [13] 0.00963 | [14] 0.148 | [15] 0.0937 | [16] 0.0872

C[C@@H]1CC[C@@]2(OC1)O[C@H]1C[C@H]3[C@@H]4CC[C@H]5C[C@@H](O)CC[C@]5(C)[C@H]4CC(=O)[C@]3(C)[C@H]1[C@@H]2C
inactive: [13] 0.102 | [14] -0.00894 | [15] 0.127 | [16] 0.0766

Nc1ncnc2nc[nH]c12
inactive: [1] -0.0276 | [2] 0.0358 | [13] -0.00904 | [14] 0.112 | [3] 0.0266 | [4] 0.0376 | [5] 0.0356 | [6] 0.0359 | [15] 0.0839 | [16] 0.087 | [7] -0.0229 | [8] 0.045 | [9] -0.016 | [10] 0.0209 | [11] 0.0262 | [12] 0.0745

Nc1ncc2[nH]cnc2n1
inactive: [17] 0.156 | [18] 0.0178 | [13] 0.22 | [14] 0.0137 | [16] 0.025 | [19] -0.0198 | [20] 0.0477
active: [15] -0.0954

Nc1nc(OCc2ccccc2)c2[nH]cnc2n1
inactive: [21] 0.21 | [22] 0.111 | [23] 0.106 | [24] 0.0266

CN1CCC[C@@H]1c1cccnc1
inactive: [21] 0.0881 | [22] 0.0848 | [23] 0.112 | [24] 0.123

C[C@H](C[C@@H](O)[C@@H]1OC1(C)C)[C@@H]1CC[C@]2(C)C3=CC[C@H]4C(C)(C)C(=O)CC[C@]4(C)[C@H]3CC[C@@]12C
inactive: [13] 0.0762 | [14] 0.064 | [15] 0.0491 | [16] 0.136

CNc1ncnc2c1ncn2[C@@H]1O[C@H](CO)[C@@H](O)[C@H]1O
inactive: [21] 0.104 | [22] 0.0674 | [23] 0.0505 | [24] 0.098

Nc1ncnc2c1c(I)cn2[C@@H]1O[C@H](CO)[C@@H](O)[C@H]1O
inactive: [17] 0.145 | [18] -0.151 | [13] -0.0341 | [14] -0.172
active: [15] -1.08 | [16] -0.349 | [19] -2.42 | [20] -2.11

Nc1ncnc2c1ncn2[C@@H]1O[C@H](CO)[C@@H](O)[C@H]1O
inactive: [1] 0.0648 | [2] 0.118 | [13] 0.105 | [14] 0.0646 | [22] 0.0787 | [3] 0.108 | [4] 0.149 | [5] 0.0961 | [6] 0.106 | [15] 0.129 | [16] 0.198 | [23] 0.141 | [24] 0.177 | [7] 0.133 | [8] 0.0552 | [9] 0.0565 | [10] 0.0635 | [11] 0.137 | [12] 0.158
active: [21] -0.195

Nc1nccc2c1ncn2[C@@H]1O[C@H](CO)[C@@H](O)[C@H]1O
inactive: [21] 0.199 | [22] 0.0735 | [23] 0.0748 | [24] 0.125

Nc1ncnc2c1ncn2C1OC(C(=O)NC2CC2)C(O)C1O (stereo unspecified)
inactive: [21] 0.208 | [22] 0.0695 | [23] 0.136 | [24] 0.0888

Nc1ncnc2c1ncn2C1CCCO1 (stereo unspecified)
active: [21] -0.183 | [22] -0.136 | [23] -0.771 | [24] -0.568

Nc1nc(F)nc2c1ncn2[C@@H]1O[C@H](CO)[C@@H](O)[C@@H]1O
inactive: [1] -0.0149 | [2] 0.0418 | [3] 0.0122 | [4] 0.0299 | [5] -0.0547 | [6] 0.0332 | [7] 0.0695 | [8] 0.0196 | [9] 0.023 | [10] 0.0649 | [11] 0.0762 | [12] 0.0699

Nc1ncnc2c1ncn2C1CCCC1
inactive: [21] 0.222 | [22] 0.00723 | [23] 0.162 | [24] 0.101

Nc1ncnc2c1ncn2[C@@H]1O[C@H](CO)[C@@H](O)[C@@H]1O
inactive: 0.025 µM, library screen: screen2, EWS-FLI1 expression: high (no doxycycline) 0.125 | 0.025 µM, library screen: screen2, EWS-FLI1 expression: low (doxycycline-induced shRNA knockdown) 0.0247 | [1] 0.0965 | [2] 0.0781 | [21] 0.146 | [22] 0.0437 | [3] 0.134 | [4] 0.0881 | [5] 0.113 | [6] 0.0711 | [23] 0.229 | [24] 0.0883 | [7] 0.122 | [8] 0.114 | [9] 0.0774 | [10] 0.127 | 25 µM, library screen: screen2, EWS-FLI1 expression: high (no doxycycline) 0.0602 | 25 µM, library screen: screen2, EWS-FLI1 expression: low (doxycycline-induced shRNA knockdown) 0.0701 | [11] 0.0148 | [12] 0.128

COc1ccc(C(C)C(=O)c2ccc(O)cc2O)cc1 (stereo unspecified)
inactive: [13] 0.0783 | [14] 0.0339 | [15] 0.16 | [16] 0.123

CCOc1ccc(C(=O)c2cc(O)c(OC)c(OC)c2O)cc1
inactive: [13] 0.0714 | [14] 0.0518 | [15] 0.162 | [16] 0.129

CC(=O)OC1CCC2(C)C3=C(CC[C@H]2C1(C)C)[C@@]1(C)CC[C@@H]([C@@H](C)CCC=C(C)C)[C@]1(C)CC3 (stereo partly specified)
inactive: [13] 0.058 | [14] -0.000522 | [15] 0.0338 | [16] -0.0772

CCN1C(=O)/C(=C\c2cn(CCC#N)nc2-c2ccc(F)cc2)SC1=S
inactive: [13] 0.0868 | [14] 0.118 | [15] 0.107 | [16] -0.0141

O=C(NCc1ccco1)/C(=C\c1ccco1)NC(=O)c1cccs1
inactive: [13] 0.0268 | [14] 0.0429 | [15] 0.0986 | [16] 0.0245

O[C@@H](c1cc(C(F)(F)F)nc2c(C(F)(F)F)cccc12)[C@H]1CCCCN1
inactive: [13] 0.149 | [14] 0.0284 | [15] 0.156 | [16] 0.0765

OCC1OC(O)C(O)C(O)C1O (stereo unspecified)
inactive: [1] 0.00138 | [2] 0.0347 | [3] 0.0849 | [4] 0.0509 | [5] 0.0635 | [6] 0.0529 | [7] 0.0615 | [8] 0.0566 | [9] 0.0472 | [10] -0.0279 | [11] 0.168 | [12] 0.04

C=C1c2cccc(O)c2C(O)=C2C(=O)[C@]3(O)C(O)=C(C(N)=O)C(=O)[C@@H](N(C)C)[C@@H]3[C@@H](O)[C@H]12
active: [13] -0.16 | [15] -0.0967
inactive: [1] -0.0411 | [2] 0.0402 | [14] 0.0695 | [3] -0.0282 | [4] 0.0462 | [5] -0.105 | [6] 0.0725 | [16] 0.152 | [7] -0.0751 | [8] 0.0891 | [9] -0.0644 | [10] 0.0589 | [11] -0.0984 | [12] 0.0914

CN(C)c1ccc(O)c2c1C[C@H]1C[C@H]3[C@H](N(C)C)C(=O)C(C(N)=O)=C(O)[C@@]3(O)C(=O)C1=C2O
inactive: [14] -0.0588 | [21] 0.0664 | [22] 0.133 | [16] 0.0344 | [23] 0.00725 | [24] 0.0554
active: [13] -0.177 | [15] -0.0936

C[C@H]1c2cccc(O)c2C(O)=C2C(=O)[C@]3(O)C(O)=C(C(N)=O)C(=O)[C@@H](N(C)C)[C@@H]3[C@@H](O)[C@@H]21
inactive: [13] 0.0339 | [14] 0.251 | [21] 0.0723 | [22] 0.0745 | [15] 0.0598 | [16] 0.256 | [23] -0.00226 | [24] 0.0538

C=C1c2c(Cl)ccc(O)c2C(O)=C2C(=O)[C@]3(O)C(O)=C(C(N)=O)C(=O)[C@@H](N(C)C)[C@@H]3[C@@H](O)[C@H]12.O=C(O)c1cc(S(=O)(=O)O)ccc1O
active: [13] -0.128 | [15] -0.126
inactive: [14] 0.0882 | [16] 0.0927
